Sampled rows, rich in hits. Any-hit rate of the full collection: about 9.9%.
Tau fluor counter = counter-screen for tau fibril formation inhibitors; AID 1463; tau K18 P301L Alexa594 fluorescence, heparin fibrillization; Potency, µM (titrated, usually from 57.7 µM), inactives show at the top dose activity change, negative = decrease; 280,000 tested, 0.93% active; active = well fitted curve in the direction sought with a large enough effect; inconclusive = small, poorly fitted or top-dose-only effect, or another doubt; inactive = no such curve, though single readings can be large; an effect the other way counts as inactive or inconclusive; note: nearly all actives have a fitted effect of over 55% in size
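Human tau K18 P301L (15 uM unlabeled, 0.24 uM Alexa 594-labeled) in 100 mM sodium acetate pH 7 with 20 uM heparin, 6 hr at 37 C. ThT 30 uM added, 1 hr ambient; Alexa 594 FP and total fluorescence read at 555/632 nm.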
Tau ThT inhib = tau fibrillization inhibition (ThT binding); recombinant tau K18 P301L, heparin-induced fibrillization, ThT fluorescence; Potency, µM (top dose mostly 57.4 µM), for the others: top-dose activity, negative = inhibition, actives largely listed as inhibitors; 270,000 tested, 2.1% active; AID 1460; active = well fitted curve in the direction sought with a large enough effect; inconclusive = small, poorly fitted or top-dose-only effect, or another doubt; inactive = no such curve, though single readings can be large; an effect the other way counts as inactive or inconclusive; note: nearly all actives have a fitted effect of over 55% in size
Target sequence (P10636 561-689 P618L limits assumed): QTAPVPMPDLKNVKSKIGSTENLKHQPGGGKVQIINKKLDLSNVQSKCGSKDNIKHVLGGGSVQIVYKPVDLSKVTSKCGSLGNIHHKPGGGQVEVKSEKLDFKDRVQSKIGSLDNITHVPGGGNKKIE
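Using a mix of unlabeled (15 uM) and Alexa 594-labeled (0.24 uM) tau K18 P301L, heparin-triggered fibrillization over 6 hr at 37 C was scored by ThT fluorescence.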
ALDH1A1 block = inhibitors of human aldehyde dehydrogenase 1A1; Potency, µM (top dose mostly 75.3 µM), for inactives: at the top dose activity, negative = inhibition, hits mostly inhibitors; Purified ALDH1A1, NADH fluorescence, propionaldehyde substrate; P00352; 220,000 tested, 7.3% active;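 note: plate controls were no enzyme wells and a reference inhibitor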
Tau fibril FP = tau fibrillization inhibition (FP); K18 P301L tau heparin fibrillization, Alexa594 FP, 6 h; Potency, µM (doses to about 57.7 µM), without a hit: at the top dose activity, negative = inhibition, most hits filed as inhibitors; 280,000 tested, 0.39% active; active = well fitted curve in the direction sought with a large enough effect; inconclusive = small, poorly fitted or top-dose-only effect, or another doubt; inactive = no such curve, though single readings can be large; an effect the other way counts as inactive or inconclusive; note: nearly all actives have a fitted effect of over 55% in size
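Quantitative HTS format: compounds meet 15 uM recombinant K18 P301L tau and Alexa 594-tau tracer in 100 mM sodium acetate pH 7; 20 uM heparin triggers fibrillization at 37 C over 6 hr; FP gives the signal.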
HPGD inh = HPGD (human) dehydrogenase inhibition. purified HPGD, NADH fluorescence kinetic, PGE2 substrate. Potency, µM, without a hit: at the top dose activity change, negative = inhibition, usual class: inhibitors. 150,000 tested, 4.3% active. AID 894
Target sequence (P15428 whole entry, looked up): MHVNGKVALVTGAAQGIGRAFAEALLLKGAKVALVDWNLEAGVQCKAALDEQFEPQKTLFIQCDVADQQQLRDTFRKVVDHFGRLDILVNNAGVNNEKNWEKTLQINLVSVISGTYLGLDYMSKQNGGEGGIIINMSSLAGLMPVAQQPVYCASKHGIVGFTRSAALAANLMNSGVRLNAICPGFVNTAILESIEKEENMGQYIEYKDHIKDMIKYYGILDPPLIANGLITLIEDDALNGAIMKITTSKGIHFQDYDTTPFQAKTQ
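NADH formation kinetics: reaction with 30 uM PGE2 and 1 mM NAD+ (final), 20 nM enzyme, Tris-HCl pH 8 with Tween 20, after 15 min compound preincubation at room temperature. Fluorescence change, last versus first of five reads.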
KDM4E inh = JMJD2E (human) inhibition. JMJD2E catalytic domain, FDH-coupled NADH fluorescence (FDH is formaldehyde dehydrogenase). AID 2147. Potency, µM (doses to about 57.1 µM), without a hit: at the highest dose activity change, negative = inhibition, actives largely listed as inhibitors. 230,000 tested, 1.6% active;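 note: 0% = wells with enzyme and -100% = buffer wells without enzyme; nearly all actives have a fitted effect of over 50% in size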
* marks the source's active call; other numbers are inactive results; ? = inconclusive; nt = not tested or not shown; [ ] = dose if it differs, or a comment. Unless noted, calls come from the whole dose curve; as a rule, active = well fitted inhibition curve with a large enough effect (not every such curve was filed as active); inconclusive = small, poorly fitted or top-dose-only effect, or another doubt; inactive = no such curve, though single readings can be large or run the other way. Unless noted, % is set by controls: 0 for no effect and ±100 for the full control effect; potency is the fitted concentration of half-maximal effect.

SMILES | Tau fluor counter | Tau ThT inhib | ALDH1A1 block | Tau fibril FP | HPGD inh | KDM4E inh
O=S(=O)(c1ccc(-n2cnnn2)cc1)N1CCN(c2cccc(Cl)c2)CC1 | 9.9% | 13.6% | nt | -3.5% | nt | nt
CCOC(=O)c1ccc(NC(=O)c2c(NCc3cccc(OC)c3OC)sc3c2CCC3)cc1 | ? | ? | nt | -0.3% | nt | nt
CC1CCN(c2cc(N(C)CCO)c([N+](=O)[O-])c3nonc23)CC1 | -10.3% | ? | ? | -8.7% | nt | -5.4%
CC/C(=N\Nc1ccc([N+](=O)[O-])cc1)c1ccccc1 | ? | 2µM* | ? | -10.4% | nt | -7.1%
COc1ccc(CCNCC(=O)N2C(C)CCCC2C)cc1OC (stereo not given) | 0.0% | -1.9% | ? | -0.2% | nt | 31.6µM*
Cc1cccc(OCC(=O)N/N=C/c2ccc(N(C)C)cc2)c1 | -28.5% | 3.55µM* | ? | 6.7% | nt | ?
CCOC(=O)C1=C(CSc2nc3c(cc2C#N)CN(C)CC3)OC(N)=C(C#N)C1c1ccc(Cl)cc1 (stereo not given) | ? | 20µM* | ? | -16.0% | -14.3% | ?
CN(C)c1ccc(/C=C(/NC(=O)c2ccccc2)C(=O)N/N=C/c2ccc([N+](=O)[O-])c(O)c2)cc1 | 14.1µM*[quencher] | 3.98µM* | 3.98µM* | 2.1% | 15.8µM* | 0.6%
COc1ccc([C@@H](C)c2cc3c(cc2O)OCO3)cc1 | nt | nt | 2.6%[13.5 µM] | nt | -9.2% | nt
CCOc1ccc(N(C(=O)c2ccccc2F)S(=O)(=O)c2ccc3c(c2)n(C)c(=O)n3C)cc1 | -7.9% | -8.6% | nt | 4.6% | nt | nt
COc1ccc(CNC(=O)CN(c2ccc(OC)cc2)S(=O)(=O)c2c(C)nn(C)c2C)cc1 | -12.0% | -5.1% | -7.3% | 4.4% | -22.2% | 4.1%
CCCCN1C(=O)C(=O)N(CC(=O)NC2CCCc3ccccc32)C1=O (stereo not given) | -4.0% | 0.5% | -5.5% | -1.1% | nt | 3.4%
N#CC1=C(N)SC(N)=C(C#N)C1C1C=CCCC1 (stereo not given) | -7.0% | -8.3% | 22.4µM* | -1.8% | -23.4% | ?
Cc1cc(C)cc(NC(=O)Nc2ccc3c(c2)N(C)C(=O)CS3)c1 | 11.2µM*[quencher] | -11.5% | 10.1% | ? | -1.7% | -11.4%
Cc1ccccc1CNC(=O)c1ccc2nc(C(C)C)oc2c1 | -8.0% | -4.0% | nt | -6.0% | nt | nt
NNC(=O)c1ccc(Oc2cc(Cl)cc(Cl)c2)o1 | -11.0% | ? | 0.159µM* | -2.5% | nt | -6.4%
COc1cccc2c(SCC(=O)N/N=C/c3ccc(O)c(O)c3)cc(C)nc12 | -21.3% | ? | 7.9% | -3.2% | nt | 15.8µM*
CC(=O)Nc1cc(OC(C)=O)c2nonc2c1OC(C)=O | ? | 1.12µM* | 4.9% | 2µM* | -13.8% | -28.6%
CCOC(=O)c1sc(NC(=O)c2ccc(Cl)s2)cc1C | -16.5% | -2.2% | ? | -7.4% | ? | -2.3%
O=[N+]([O-])c1ccc(O)c(/C=N/NC(=S)Nc2ccc(Cl)cc2Cl)c1 | ? | nt | nt | 12.7% | nt | 8.91µM*
C=C(C)COc1ccc(-c2[nH]ncc2-c2ccc(OC)c(OC)c2)c(O)c1 | 25.1µM*[quencher] | -9.6% | -0.9% | 8.0% | -19.6% | ?
O=C(O)c1cccc2c(/C=N/Nc3ccccn3)c[nH]c12 | -23.7% | nt | nt | 9.5% | nt | ?
COc1cc([N+](=O)[O-])cc(/C=N/NC(=O)C(C)Nc2cccc(C)c2)c1O (stereo not given) | -22.9% | 11.2µM* | -1.4% | 9.1% | -9.3% | 3.16µM*
Cc1ccc(N=C2SC(C(=O)NCCc3ccccc3)CC(=O)N2C)cc1C (stereo not given) | -13.1% | -0.6% | 10µM* | 4.0% | nt | -6.2%
CCC(CC)C(=O)Nc1nnc(S(=O)(=O)N2CCc3ccccc32)s1 | -25.9% | ? | nt | 1.9% | nt | nt
CC(/C=C/c1ccco1)=N/NC(=O)OC(C)(C)C | -5.4% | ? | 1.1% | -7.4% | -10.5% | -14.6%
C/C(CC(=O)Nc1ccccn1)=N\NC(=O)c1ccccc1 | 5.0% | 1.7% | 9.1% | -4.2% | -0.8% | -15.6%
O=[N+]([O-])c1ccc(-c2nc3ccc([N+](=O)[O-])cc3[nH]2)cc1 | ? | 2.82µM* | 9.6% | ? | -12.4% | 1.7%
Oc1c(Cl)cccc1C=Nc1cc(C(F)(F)F)ccc1N1CCCC1 | ? | ? | 1.8% | 1.6% | 15.8µM* | ?

High-throughput results deposited in PubChem BioAssay by National Center for Advancing Translational Sciences (NCATS).
